# Results filed as inconclusive are left out. Active and inactive are the calls of the source. The call rests on the fitted dose curve; in most records, active means well fitted cell-killing curve with a large enough effect in the repeat runs; inconclusive means weak or mixed curves; inactive means flat fitted curve, though single readings scatter.
# Assay: qHTS RealTime-Glo MT Cell Viability Assay in HepG2 cells - 32 hour (AID 1224877); further: nearly all actives have a fitted effect of over 55% in size
# Conditions: RealTime-Glo luminescence; series mostly up to 76.8 µM
# Excerpt: U.S. Tox21 Program National Center for Advancing Translational Sciences [NCATS] NIH Chemical Genomics Center [NCGC] U.S. Environmental Protection Agency [EPA] National Institutes of Environmental Health Sciences [NIEHS] National Toxicology Program [NTP] U.S. Food and Drug Administration [FDA] Tox21 Assay Overview: Measure of cell viability is critical in the cell-base assay. Analysis of cell viability is necessary for the characterization of cell responses to cytotoxic drugs and environmental stress. A RealTime-Glo MT Cell Viability Assay to monitor cell viability in real time of continues cell culture during 40 hours of compound treatment was used to screen Tox21 10K library compounds in HepG2 cells. The RealTime-Glo MT Cell Viability Assay is a nonlytic, homogeneous, bioluminescent method to measure cell viability in real time using a simple, plate-based method. The assay involves adding NanoLuc luciferase and a cell-permeant prosubstrate to cells in culture. Viable cells reduce the proprietary prosubstrate to generate a substrate for NanoLuc luciferase. This substrate diffuses from cells into the surrounding culture medium, where it is rapidly used by the NanoLuc Enzyme to produce a luminescent signal. The signal correlates with the number of viable cells, making the assay well suited for cytotoxicity studies.
# Tox21 Assay Protocol Summary: The mixture of HepG2 cell suspension and reagents were dispensed at 600cells/6 ul/well in 1536-well tissue culture treated black solid bottom plates using a Multidrop dispenser. After the assay plates were incubated at a 37 C/5% CO2 incubator for 5 hours, 23 nL of compounds dissolved in DMSO, positive and negative controls was transferred to the assay plate by a pintool work station. The plates were incubated at 37 C for 40 hours. The luminescence intensity were measured at 0h, 8h, 16h, 24h, 32h and 40h time points using ViewLux plate reader during compound treatment.
row,Compound,outcome
1,CCCOC(=O)C(C)O (stereo not given),inactive
2,CC(C)CCCC(C)(C)O,inactive
3,COCCOCCOCCOCCO,inactive
4,CCCCOC(=O)c1ccccc1,inactive
5,C#CC(C)N(C)C(=O)Nc1ccc(Cl)cc1 (stereo not given),inactive
6,O=C1CCCC(=O)O1,inactive
7,O=C(O)Cc1ccc(Cl)cc1Cl,inactive
8,Cc1ccccc1C(=O)Nc1ccc(C(=O)N2CCCC(N(C)C)c3ccccc32)cc1 (stereo not given),inactive
9,NS(=O)(=O)c1cc2c(cc1Cl)CN(C1CCCCC1)C2=O,inactive
10,CCCCCCCCC1CCC(=O)O1 (stereo not given),inactive
11,CC(C)C(=O)OCCc1ccccc1,inactive
12,CC1=CCC(C(C)C)=CC1,inactive
13,CC[C@H](C)C(=O)O[C@H]1C[C@H](O)C=C2C=C[C@H](C)[C@H](CC[C@@H](O)C[C@@H](O)CC(=O)O)[C@H]21,inactive
14,CCCCCCCCOS(=O)(=O)O,inactive
15,O=C(OCC(O)CO)c1ccccc1Nc1ccnc2c(C(F)(F)F)cccc12 (stereo not given),inactive
16,CCC(C)NC(N)=O (stereo not given),inactive
17,Nc1ccc([N+](=O)[O-])c(N)c1,inactive
18,C=C(C)C(=O)OCC(C)(C)COC(=O)C(=C)C,inactive
19,C[C@H](N)[C@H](O)c1cccc(O)c1,inactive
20,COc1ccc(Br)c(C)c1,inactive

row,Compound,outcome
1,CC(C)OC(=O)CCCCC(=O)OC(C)C,inactive
2,COc1cc(N)ccc1C,inactive
3,O=C(NCC(O)CO)c1c(I)c(C(=O)NCC(O)CO)c(I)c(N(CCO)C(=O)CO)c1I (stereo not given),inactive
4,CCCCNC1CC(C)(C)NC(C)(C)C1,inactive
5,C[Si](C)(C)C,inactive
6,O=C(CS(=O)Cc1ccco1)NC/C=C\COc1cc(CN2CCCCC2)ccn1 (stereo not given),inactive
7,O=S(=O)(O)c1cc(O)c2ccc(Nc3ccccc3)cc2c1,inactive
8,CC(CC=O)CCCC(C)(C)O (stereo not given),inactive
9,O=C(O)Cc1cn(-c2ccccc2)nc1-c1ccc(Cl)cc1,inactive
10,Nc1ncnc(Nc2ccccc2)n1,inactive
11,CC(C)CCCCOC(=O)c1ccccc1C(=O)OCCCCC(C)C,inactive
12,NC(CO)C(=O)NNCc1ccc(O)c(O)c1O (stereo not given),inactive
13,CN(C)C(=O)CNC(=O)Cc1ccccc1,inactive
14,Cc1ccc(C=O)cc1C,inactive
15,C=C(C)C(=O)OCc1ccccc1,inactive
16,CCN1CCc2nc(N)oc2CC1,inactive
17,N[C@@H](CCC(=O)Nc1ccc([N+](=O)[O-])cc1)C(=O)O,inactive
18,OCCCCC(O)CO (stereo not given),inactive
19,O=S(=O)(O)c1ccc2cc(O)c(S(=O)(=O)O)cc2c1,inactive
20,COc1ccc2c(c1OC)C(=O)O[C@@H]2[C@H]1c2c(cc3c(c2OC)OCO3)CCN1C,inactive

# Source: PubChem BioAssay (Tox21)
